Screens (PubChem)
ClpP mod = qHTS Assay for Activators of ClpP; ATP-dependent Clp protease proteolytic subunit (Bacillus subtilis (strain 168)), P80244; purified B. subtilis ClpP, FRET peptide cleavage, 20 min; Potency, µM (series often up to 57.5 µM), for the others: at the top dose activity change, negative = active; actives 1.9% (n = 340,000); AID 651965, 2013; active means well fitted falling curve with a large enough effect; inconclusive means small, poorly fitted or top-dose-only effect; inactive means no such curve, though single readings can be large or run the other way; further: the source files actives as falling curves though it sought activators and does not explain the sign; nearly all actives have a fitted effect of over 65% in size
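FRET quenching reversal measured ClpP activation: 10 microg/mL B. subtilis ClpP at pH 8 with the FRET-FV decapeptide, read at 430 nm after 320 nm excitation. The 20-min minus 0-min signal was scaled between DMSO/no-enzyme wells and ADEP (5.8 microM final).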
TDP1 inh = inhibitors of human tyrosyl-DNA phosphodiesterase TDP1; Q9NUW8; recombinant TDP1, AlphaScreen DNA substrate cleavage; actives 0.28% (n = 350,000); Potency, µM (series often up to 130 µM), inactives show at the highest dose activity change, negative = inhibition, hits mostly inhibitors; AID 485290; further: on the % scale 0 is the no-effect control and ±100 the full control effect; nearly all actives have a fitted effect of over 40% in size
Target sequence (Q9NUW8 whole entry, looked up): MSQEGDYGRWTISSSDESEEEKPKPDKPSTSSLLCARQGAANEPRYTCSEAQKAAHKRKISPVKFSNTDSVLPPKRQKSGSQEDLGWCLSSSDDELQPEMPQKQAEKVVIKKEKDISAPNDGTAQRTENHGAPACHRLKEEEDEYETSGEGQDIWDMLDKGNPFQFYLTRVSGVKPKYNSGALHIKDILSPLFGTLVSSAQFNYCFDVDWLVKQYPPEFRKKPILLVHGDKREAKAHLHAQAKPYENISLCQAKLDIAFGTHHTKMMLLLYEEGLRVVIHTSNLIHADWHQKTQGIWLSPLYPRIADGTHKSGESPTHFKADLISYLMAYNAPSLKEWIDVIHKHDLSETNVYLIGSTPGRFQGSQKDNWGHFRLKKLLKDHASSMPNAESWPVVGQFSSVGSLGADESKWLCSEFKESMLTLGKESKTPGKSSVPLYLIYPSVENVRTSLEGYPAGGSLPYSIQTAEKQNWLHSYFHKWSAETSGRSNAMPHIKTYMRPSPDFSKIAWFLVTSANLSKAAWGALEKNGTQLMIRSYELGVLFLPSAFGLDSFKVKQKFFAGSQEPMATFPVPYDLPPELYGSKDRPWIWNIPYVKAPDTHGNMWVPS
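Compounds were preincubated with Tdp1 (1 nM final) for 15 min at room temperature before substrate (15 nM final) started a 5 min reaction; beads (10 ug/ml final) were then added for 10 min before AlphaScreen detection.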
TDP1 cell noCPT = qHTS for Inhibitors of human tyrosyl-DNA phosphodiesterase 1 (TDP1): qHTS in cells in absence of CPT. actives 15% (n = 420,000). DT40 Tdp1-/- hTDP1 cells, no CPT, ATP luminescence, 48 h. Potency, µM (titrated, usually from 46.2 µM), without a hit: top-dose activity change, negative = growth inhibition, usual class: inhibitors; further: on the % scale 0 is the no-effect control and ±100 the full control effect; nearly all actives have a fitted effect of over 55% in size
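Readout: luminescence from CellTiter-Glo after 30 min in the dark at RT. Cells: DT40 Tdp1-/- with stable hTDP1, 400/well. Exposure: compounds alone, ≥48 hr, 37 °C.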
DT40 TDP1 CPT = growth inhibition of DT40 Tdp1-/-;hTDP1 cells with camptothecin (screen for TDP1 inhibitors); actives 12% (n = 420,000); chicken DT40 Tdp1-/-;hTDP1 cells + 20 nM CPT, ATP luminescence, 48 h; Potency, µM (top dose mostly 46.2 µM), inactives show at the highest dose activity change, negative = growth inhibition, hits mostly inhibitors; further: on the % scale 0 is the no-effect control and ±100 the full control effect; nearly all actives have a fitted effect of over 55% in size
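Chicken DT40 Tdp1-/- cells stably complemented with human TDP1 were seeded at 400 cells/well in medium containing 20 nM camptothecin, exposed to pin-transferred compounds, and grown at 37 °C for at least 48 hr. Viability was read as ATP luminescence.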
* hit, by the source's call; ? = inconclusive; nt = no result shown; [ ] = another dose, or the depositor's remark. Shown are actives, neighbours in structure and some others; about 17% of the full set was active somewhere. Unless noted, the call rests on the fitted dose curve; in most records, active means well fitted curve in the direction sought with a large enough effect; inconclusive means small, poorly fitted or top-dose-only effect, or another doubt; inactive means no such curve, though single readings can be large; an effect the other way counts as inactive or inconclusive. Potency means the concentration at half of the fitted maximal effect.

SMILES	ClpP mod	TDP1 inh	TDP1 cell noCPT	DT40 TDP1 CPT
CCCn1c(-c2ccc(F)cc2)nc2c(NCCN3CCOCC3)nc(C)nc21	nt	9%	nt	nt
COc1ccc(CN2CCc3c([nH]c4ccccc34)C2)c(OC)c1C	28µM*	nt	?	?
O=C(c1cc(-c2ccc(Cl)s2)nc2ccccc12)N1CCCC1	32µM*	nt	?	?
O=C(O)c1ccc(Nc2nc(-c3cc4ccccc4oc3=O)cs2)cc1O	nt	79µM*	?	?
O=[N+]([O-])c1cccc2c(N3CCOCC3)ccnc12	0%	0%	15µM*	?
CC(=O)Nc1ccc2nc(CN3CCN(CC=C(C)C)C(CCO)C3)ccc2c1 (centres undefined)	nt	nt	-3%	7%
CC(CNC(=O)C(=O)NC(C)CCc1ccccc1)Cc1ccccc1 (centres undefined)	0%	1%	-4%	-4%
CSc1cccc(NC(=O)c2cnccn2)c1	-17%	0%	-4%	5%
COc1ccc(N2CCN(c3nc4c(c(=O)n(C)c(=O)n4C)n3Cc3ccccc3)CC2)cc1	-2%	12%	?	23µM*
Cc1sc(NC(=O)CN(Cc2ccc(F)cc2)C(=O)C(C)(C)C)c(C(N)=O)c1C	nt	2%	8.2µM*	13µM*
Cc1ccc(Oc2nc3ccccc3n3cccc23)cc1	22µM*	-3%	-23%	-2%
O=C(CSc1n[nH]c(-c2ccncc2)n1)Nc1ccc(Cl)c(C(=O)O)c1	nt	nt	-2%	4%
Cc1ccc(S(=O)(=O)Nc2ccccc2OC(C(=O)OC(C)(C)C)C(=O)OC(C)(C)C)cc1	?	nt	16µM*	15µM*
Cc1ccc(NC(=O)c2cc(-c3ccccc3)nn2-c2ccccc2)c(Br)c1	?	0%	?	15µM*
CC(C)(C)n1nnnc1C(c1ccccc1)N1CCN(c2ncccn2)CC1 (centres undefined)	0%	nt	-22%	1%
COc1ccccc1C(=O)Nc1ccc(C(=O)/C=C/c2cccs2)cc1	0%	5%	18µM*	?
C[C@@H]1CN([C@@H](C)CO)C(=O)CCCn2nncc2CO[C@@H]1CN(C)S(=O)(=O)c1ccc2c(c1)OCCCO2	0%	nt	?	7%
OCC1OC(c2ccccc2)C=CC1Oc1ccc(C2CCCC2)cc1 (centres undefined)	nt	7%[21 µM]	nt	nt
Cc1cccc(NC(=O)COc2ccc3c(c2)CCC3)n1	28µM*	-9%	-19%	-16%
O=C1c2ccccc2C(c2nnnn2Cc2ccccc2)N1Cc1cccnc1 (centres undefined)	-2%	nt	-24%	3%
Cn1c(CC(=O)Nc2ccccc2C(F)(F)F)c(Sc2ccccc2)c2ccccc21	-1%	3%	-21%	-20%
Cn1ccc2ccc(C3=CC(=O)C[C@H](c4ccc(F)cc4)C3)cc21	-4%	2%	18µM*	7.3µM*
Cc1ccc(S(=O)(=O)c2cn(CC(=O)Nc3ccccc3)c3cc4c(cc3c2=O)OCO4)cc1	?	-4%	-9%	-1%
O=[N+]([O-])c1ccc(N2CCN(c3ccccc3O)CC2)cc1	nt	nt	-13%	5%
Cc1cc2n(n1)C(c1ccccc1Cl)Nc1ccccc1-2 (centres undefined)	?	12%	?	?
SMILES	ClpP mod	TDP1 inh	TDP1 cell noCPT	DT40 TDP1 CPT
O=C1c2ccccc2C(Nc2ccc3c(c2)OCO3)N1Cc1ccc2c(c1)OCO2 (centres undefined)	-1%	0%	15µM*	?
S=C1SCN(CC2CC2)CN1CC1CC1	nt	-6%	4.6µM*	0.58µM*
CCOc1ccccc1CNC(=O)CN1C(=O)CSc2ccc(S(=O)(=O)N3CCOCC3)cc21	1%	2%	?	-9%
CC(Oc1ccc(F)cc1)C(=O)Nc1cc(S(=O)(=O)N2CCCCC2)ccc1N1CCN(C)CC1 (centres undefined)	0%	nt	?	23µM*
Cc1ccccc1NS(=O)(=O)c1ccc(C(=O)N2CCC2)cc1	-1%	0%	?	-23%
COc1ccc(N2CCN(C(=O)c3cc(-c4cccs4)nc4ccccc34)CC2)cc1	nt	5%	?	?
